# In the supplement of paper PMC6555819:
# Columns and labels:
# Assay in all cases: PBM binding z-score (relative to random genomic background probes); higher = stronger binding; sequences stand for … in GC…GCGATTGACAGCGTAGAATGAAGG
# [1] = test system: PPARg:RXRa DBDmut IVT, anti-RXR (DBD mutation: RXRa K156A/R161A, NR concentration 270 nM, RXRa partner concentration 90 nM)
# Procedure, shortened: (§1)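 Custom Agilent 4×180K protein-binding microarrays carried double-stranded probes, each with a 34-nt variable region. These regions held direct-repeat seeds, single-nucleotide variants, half-site ablations and random human genomic background sequences. Ligand-free nuclear receptor dimers were incubated on the arrays for 1 h, antibodies against each partner (one per run) detected binding, and scanned fluorescence was regression-normalized. Binding z-scores take the random background probes as reference.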
# [2] = test system: PPARg:RXRa IVT, anti-PPARg (NR concentration 270 nM, RXRa partner concentration 90 nM)
# Procedure, shortened: as §1
# [3] = test system: PPARg DBDmut:RXRa IVT, anti-PPARg (DBD mutation: PPARg1 K132A/R137A, NR concentration 270 nM, RXRa partner concentration 90 nM)
# Procedure, shortened: as §1
# [4] = test system: PPARg DBDmut IVT, anti-PPARg (DBD mutation: PPARg1 K132A/R137A, NR concentration 270 nM)
# Procedure, shortened: as §1
# [5] = test system: PPARg homodimer (NR concentration 180 nM)
# Procedure, shortened: as §1
# [6] = test system: PXR:RXRa (NR concentration 270 nM, RXRa partner concentration 90 nM)
# Procedure, shortened: as §1
# [7] = test system: PXR homodimer (NR concentration 270 nM)
# Procedure, shortened: as §1
# [8] = test system: RARa:RXR (NR concentration 270 nM, RXRa partner concentration 90 nM)
# Procedure, shortened: as §1
# [9] = test system: RARa homodimer (NR concentration 270 nM)
# Procedure, shortened: as §1
# [10] = test system: RARb:RXRa (NR concentration 270 nM, RXRa partner concentration 90 nM)
# Procedure, shortened: as §1
Sequence,PBM binding z-score [1],PBM binding z-score [2],PBM binding z-score [3],PBM binding z-score [4],PBM binding z-score [5],PBM binding z-score [6],PBM binding z-score [7],PBM binding z-score [8],PBM binding z-score [9],PBM binding z-score [10]
CGTCAAAGTTCAAGGGAACGTAACAGAAAGCAGC,0.445,1.36,0.481,1.2,2.69,3.89,2.32,3.09,1.28,5.11
TCTAGCAGGCCAGAGGGTCACTCAGGAGGTACGG,1.15,0.889,-0.476,-0.637,0.195,1.35,-0.32,2.12,-0.425,2.28
ATCTCTAGGTAAGACACAGTTCAGTGAAGAACGC,2.01,1.34,1.21,1.33,1.82,1.31,1.06,0.786,1.69,0.924
CGAACCAGGTCATTGACAGGACAGTGAATAGTAA,4.92,5.01,0.122,0.405,1.32,2.53,0.75,2.92,0.518,3.58
CCTACTGGGCCATCAGTTCATTGATATCAACGTT,4.11,3.98,0.61,0.651,0.245,1.18,2.78,0.106,0.0148,0.462
CCTACTGGGCCAAGGTGATTGATCAGTCAAAGCA,3.98,3.6,-0.461,-1.01,-0.0957,-0.771,-0.714,-0.606,-1.01,0.182
GATATTAGTTGAAAGGGCAACCGAATGATTCTCG,0.557,1.16,0.952,0.799,2.21,0.994,0.916,1.81,2.21,2.27
TCATATAGGTAATACAGGTGAAAGTCGGCATCTA,4.2,3.48,1.31,1.86,1.33,0.888,0.728,1.34,1.98,0.83
CAAACTAGGTCTCAGAGGTCAAAGTCCGTGCGTA,5.55,5.54,0.45,0.559,2.98,5.51,2.93,5.67,1.38,3.88
CGAACTAGGTCATTGACAGGAAAGTGAATAGTAA,7.79,8.25,2.11,2.92,1.37,1.37,0.599,2.02,0.0841,3.59
GCTTGCAGGCCATTTGGGTCACTCAATGACGGGC,3.07,3.01,-0.212,-0.514,0.237,0.662,0.0952,1.09,-0.792,1.76
TCATATAGGTAAACAGGTGAAAGTTCGTAAGTTA,4.94,5.28,1.8,1.15,1.88,2.07,2.12,2.61,2.02,1.25
ACTAGTTGGTCAGCTGAGGTCACGCACAATTCGG,1.52,3.03,0.779,-0.0173,2.43,5.57,1.08,4.84,0.816,4.04
ATCGAAAGGTCGACGAGGTGAGTTTACACCGTTT,0.636,2,1.01,0.288,1.24,3.35,0.675,3.27,0.024,3.9
ATTAGTTGGTCAGCTGAGGTCACACACAATTCGG,2.22,3.28,0.989,1.49,3.67,5.59,2.59,4.84,2.74,3.72
ATCTCTAGCTAAAAGTTCAGTGAATCCCGAGGAT,-0.639,-0.151,0.697,1.23,0.702,1.3,1.49,0.379,0.986,2.17
CCTACTGGGCCAAAAAGGTCAGTGATGCCGATAA,3.45,3.63,-0.398,-1.18,2.33,2.55,0.561,3.29,1.18,3.67
CAAACTAGGTCAAAGGTCACAGTCGAGCCAACCA,8.58,9.39,3.19,2.73,4.25,6.88,1.29,8.53,1.9,5.89
ACTAGCACGCCAAGGGTCACTCAAGATTAGTCCG,0.189,1.26,-0.247,-0.0799,2.55,3.56,0.0958,4.5,1.53,3.58
ACTCGGCGGACAAAGGTCAGAGCTACGCCAGTGA,0.148,2.33,-0.012,-0.434,1.79,3.41,0.0332,4.18,0.924,4.22
ACTCGGAGGACAACGGTCAGAGCTACGCCAGTGA,0.208,0.015,-0.698,-0.749,-0.201,-0.539,-0.446,-0.355,0.128,2
CAGCCTTGGTCAGGGCCAGTATAGGAGGAACGTT,-0.703,-0.873,-1.09,-1.73,-1.21,-0.903,-0.901,-0.84,-0.916,0.481
GCTAGTTGGTCAGTAAAAGGTCAAACACCGGTCG,1.17,2.62,-0.0315,0.251,4.94,5.21,1.94,6.29,1.53,4.13
ATATGTAGGTTAGTTGGGGTCATTCAGACTAGGC,6.81,5.83,2.02,2.15,3.78,6.79,7.04,5.99,2.35,3.21
